# Tgondii IFNg: inhibitors of Toxoplasma gondii growth with IFN-gamma | AID 1259416 | Toxoplasma gondii growth in IFN-gamma-treated host cells; hits give low values | 3.8% of 69,000 active | activity change, negative = inhibition, % (no concentration beside the values); in the data active means activity change below about -70%, passing the limit was not always enough;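 further: host cells are HeLa cells infected with Toxoplasma gondii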
# The depositor's hits bear a star; ! = not confirmed by another sample. This excerpt belongs to a sample that is enriched for hits.
SMILES,Tgondii IFNg
CC(C)c1cc(C(=O)N2CCOC(CCCc3ccccc3)C2)nc2ncnn12 (configuration not stated),-2
COC(=O)c1ccccc1NC(=O)c1ccccc1Cl,71
C[C@@H]1CN([C@H](C)CO)C(=O)c2ccccc2-c2ccccc2CO[C@H]1CN(C)C(=O)NC1CCCCC1,70
O=C(COc1ccc(F)cc1)NCCc1csc(-c2ccc(F)cc2)n1,-21
COc1ccc(S(=O)(=O)N2CCc3nc(-c4ccc(C)cc4)sc3C2)cc1,-45
CN1C(=O)c2cc(NC(=O)c3ccc(C(F)(F)F)cc3)ccc2OC[C@H]2O[C@H](CC(=O)NCc3ccc4c(c3)OCO4)CC[C@@H]21,-75*
COCCC(=O)N1CCO[C@]2(CCC[C@H]2COCc2nccs2)C1,7
Cc1oc(C2CCN(C(=O)NCc3cccc(F)c3)CC2)nc1C(=O)N1CCOCC1,-3
CCn1c(C2CCN(Cc3ccnn3-c3ccccc3)CC2)nn(C)c1=O,75
CC(CN(C)C)CN1c2ccccc2Sc2ccccc21 (configuration not stated),7
Cc1cc(CN2CCCC(C)C2)c(C)c(-c2nccn2CCO)c1 (configuration not stated),8
CO[C@H]1CN(C)C(=O)c2ccc(NC(C)=O)cc2OC[C@@H](C)N(C(=O)c2cnccn2)C[C@@H]1C,-15
CCN(C(=O)c1cc2cccnc2n(Cc2ccccc2F)c1=O)C1CCCCC1,0
O=C(Cc1ccc(F)cc1)NCCc1csc(-c2ccc(F)cc2)n1,30
Cc1ccc(C2(O)CCN(C(=O)COc3ccc4c(c3)OCO4)CC2)nc1,7
O=C(NC1CCC1)[C@H]1C[C@H]2CN(Cc3ccc(Cl)cc3)C[C@H]1O2,-93*
CN1C[C@H]2[C@@H](c3ccccc31)[C@H](CO)N2Cc1ccccc1Cl,14
O=C(CSc1ncccn1)NCC1Cc2cc(Cl)cc(-c3ccc4[nH]ccc4c3)c2O1 (configuration not stated),-6
Cc1ccc(CNC2=NCCNC23CCN(S(=O)(=O)c2ccc4c(c2)CCCC4)CC3)cc1,-65
Cn1ncc2c3ccccc3n(CC(=O)NCCCN3CCCC3=O)c2c1=O,9
Cc1ccccc1C(=O)NCCc1sc(-c2ccc(Cl)cc2)nc1C,-56
CC(C)(C)C1CCc2[nH]nc(C(=O)Nc3ccccc3OCc3ccccn3)c2C1 (configuration not stated),-79*
Cc1cc(F)cc(-c2c(-c3ccccc3)ncn2CCCN2CCCC2=O)c1,-12
OC(c1cc(C(F)(F)F)nc2c(C(F)(F)F)cccc12)C1CCCCN1 (configuration not stated),-80*
CCN(CCCNc1nc(-c2ccc(OC)cc2)nc2ccccc12)c1cccc(C)c1,-25
SMILES,Tgondii IFNg
CCN1CCC2(CC1)OC(=O)C(C)=C2C(=O)NCCCN1CCN(c2ccc(OC)cc2)CC1,60
Cc1ccc(-c2nc3c(s2)CN(S(=O)(=O)c2ccc(F)cc2)CC3)cc1,6
Cc1cc(CN(CCO)Cc2cccnc2)c(C)n1Cc1cccnc1,-21
C[C@@H]1CN([C@@H](C)CO)S(=O)(=O)c2ccc(C#CC3(O)CCCC3)cc2O[C@@H]1CN(C)C(=O)Nc1cccc(F)c1,-104*
Oc1c(Cl)cc(Cl)cc1Sc1cc(Cl)cc(Cl)c1O,-84*!
CC(C)(C)c1cnc(CSc2cnc(NC(=O)C3CCNCC3)s2)o1,-72*
O=C(O)c1ccc(-c2cccc(-c3ccn[nH]3)c2)o1,2
CC(C)n1nc(CNc2ncccn2)c2c1CN(C)CC2,1
O=C(Cc1ccc(Cl)cc1)N1CCCC1c1ccnc2nccn12 (configuration not stated),-1
Cc1ccc(C(=O)N2CCc3c([nH]c4ccccc34)C2c2ccc(F)cc2)cc1 (configuration not stated),-19
Cc1cccc(-c2nc(Cn3nnc(C(=O)NCc4cccc(Br)c4)c3C)c(C)o2)c1,-98*
Cn1cncc1CN1CCC2(CC(=O)N(c3ccccc3)C2)C1 (configuration not stated),-6
C[C@@H]1CCCCO[C@@H](CN(C)C(=O)c2ccncc2)[C@H](C)CN([C@H](C)CO)C(=O)c2cc(NS(=O)(=O)c3cccs3)ccc2O1,-20
CCN1C(=O)CCc2cc(NC(=O)c3ccsc3)ccc21,84
C1CCN(Cc2nnn3c2CN(CC2CC2)CCC3)C1,18
O=C1NCC2(CCCN(C(=O)c3cc4c([nH]c3=O)CCCC4)CC2)O1 (configuration not stated),2
O=S(=O)(c1cc(Cl)sc1Cl)n1cccc1,22
COCCCNC(=O)Cn1nc(C)c2sc(-c3ccccc3)nc2c1=O,-18
CCOc1ccc(-c2nc3c(s2)CN(S(=O)(=O)Cc2ccccc2)CC3)cc1,10
COc1ccc2c3c(n(C)c2c1)[C@@H](CO)N(C(=O)CC1CC1)CC31CN(C(=O)NC(C)C)C1,129
Cc1nn(-c2ccccc2)nc1C(=O)Nc1ccc2c(c1)OCCO2,7
Cc1cccc(-c2nnc(-c3nc(NCCc4c(C)noc4C)c4ccccc4n3)o2)c1,-17
CN(C(=O)C(C)(C)Oc1cc(C(F)(F)F)n(C)n1)c1ccccc1,4
CC(C)n1nc(-c2cc3cc(O)ccc3[nH]2)c2c(N)ncnc21,-65
O=C(NCCS(=O)(=O)c1ccc(F)cc1)C1OCCc2ccccc21 (configuration not stated),10
SMILES,Tgondii IFNg
CCc1cnc(C)nc1-c1ccc(-c2ccn[nH]2)cc1,-1
Cc1cc(C(=O)NCC2COc3ccccc3O2)nn1C (configuration not stated),42
O=C(Cn1ncc2c(N3CCOCC3)ncnc21)NCc1ccccc1Cl,74
C[C@H](CO)N1C[C@H](C)[C@@H](CN(C)C(=O)[C@H](Cc2ccccc2)N(C)C)OCc2ccccc2-c2c(n(C)c3ccccc23)C1=O,33
COc1ccc(CN2C[C@H](N3CCOCC3)C3OCCCC32)cc1 (some centres not stated),-1
O=C(Cn1ncc2c(N3CCCCCC3)ncnc21)NCc1ccc(F)c(Cl)c1,3
O=C1SCCc2c1n(Cc1ccccc1)c1ccccc21,23
COc1cc2ncnc(Nc3cccc(Cl)c3)c2cc1OC,-70
Cc1cccc(Oc2ccc(C(=O)NCC3(O)CCCNCC3)cc2)c1 (configuration not stated),-44
CCn1cc2c3c(cccc31)CN(C(=O)c1ccc(Cl)nc1)CC2,42
CNC(=O)[C@@H](NC(=O)[C@H](CC(C)C)[C@H](O)C(=O)NO)C(C)(C)C,14
O=C(c1ccco1)N1CCN(C(=O)c2cc3cccnc3n(Cc3ccc(F)cc3)c2=O)CC1,-15
C[C@H](CO)N1C[C@H](C)[C@H](CN(C)C(=O)Nc2cccc3ccccc23)Oc2ncccc2C1=O,-119*
CC(C)(C)[S@@](=O)N1Cc2cc(C(=O)NC3CCC3)nc(-c3cccc(Br)c3)c2[C@H]1CCO,48
Cc1ccc2nc(-c3ccc(Cl)c(C)c3)cn2c1,-97*
CC1CCN(c2ncnc3c2cnn3CC(=O)Nc2cccc(C(F)(F)F)c2)CC1,-72*
CCCc1ccc(S(=O)(=O)N2CCC3(CC2)Nc2ccc(C)c(C)c2-n2cccc23)cc1,32
CC(C)(C)NC(=O)N1CCC(Nc2nccc(C(F)(F)F)n2)CC1,-62
OCCN1CCN(CC/C=C2/c3ccccc3Sc3ccc(C(F)(F)F)cc32)CC1,-77*
O=C1CN(S(=O)(=O)c2cccc(F)c2)C[C@H]2[C@@H](c3ccc(C4=CCCC4)cc3)[C@H](CO)N12,-12
CC(=O)N1CCOC2(CCCN(CCc3ccccc3)C2)C1 (configuration not stated),-10
CC(C)OC(=O)c1cn(Cc2c(F)cccc2F)c2sc(-c3ccc(NC(=O)C(C)C)cc3)c(CN(C)Cc3ccccc3)c2c1=O,-80*
NC(=O)N1Cc2nccn2CC(COc2cccnc2)C1 (configuration not stated),-100*
CC(=O)N1CCC2(CC1)OC(=O)C(C)=C2C(=O)Nc1ccc(C)c(C)c1,-32
Cc1nonc1C(=O)N1CCC(c2cc(C(C)C)n[nH]2)CC1,-6
CS(=O)(=O)N1CCOC2(CCNCC2)c2ccccc21,141
COCC(=O)N1[C@@H](CO)[C@@H]2c3ccccc3N(C(=O)c3cccnc3)C[C@@H]21,-5

# Assay outcomes from PubChem BioAssay.
